Assay outcomes (PubChem)
The list is not random: actives were taken first. Their share in the collection is about 5.5%.
RORgamma inh: inhibitors of mouse ROR gamma transcriptional activity; 5.4% of 310,000 active; Potency, µM (top dose mostly 53.6 µM), inactives show top-dose activity change, negative = inhibition, hits mostly inhibitors; Drosophila S2 Gal4-RORgamma UAS-luciferase reporter, 20 h; AID 2551; P51450; also: potency is read from the fitted curve at half-maximal effect; % is scaled to controls: 0 for no effect and ±100 for the full control effect; nearly all actives have a fitted effect of over 60% in size
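Luminescence from a UAS-regulated Photinus luciferase reporter in stably transfected Drosophila Schneider cells is measured; decreased signal marks ROR gamma inhibition. Fusion expression is induced by 700 uM copper sulfate for 20 hr.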
CtBP-E1A inh: inhibitors of CtBP/E1A interaction. AlphaScreen GST-E1A/His-CtBP binding, 1536-well; hits give low values. activity change, % (no concentration beside the values). 0.49% of 340,000 active; in the data active = activity change below about -65%; inconclusive = mostly about -30% to -63%; also: % is scaled to controls: 0 for no effect and ±100 for the full control effect
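Steps: dispense buffer (Tris pH 8.0, NaCl 300 mM, TCEP 1 mM, BSA, Tween 20); add 5X protein mix (GST-E1A, His-CtBP, 125 nM each); pin 23 nL compound; 2 h at 37 °C, dark; add 5X beads (50 ug/mL); 1 h; read.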
CBFb RUNX1 block: CBF-beta/RUNX1 interaction disruption; AlphaScreen CBFb-His/RUNX1-biotin binding, biochemical; Q01196+Q13951; Potency, µM (titrated, usually from 59.8 µM), without a hit: top-dose activity, negative = inhibition, most hits filed as inhibitors; 230,000 tested, under 10 active; AID 1477; also: % of control where 0% means no effect
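CBF-beta (His) and RUNX1 (biotin), 30 nM each; 20 min preassociation; + compound, 15 min; + beads 50 ng each (Ni, streptavidin), 90 min; RT; AlphaScreen read.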
MBNL1-CUG inh: inhibitors of human MBNL1 binding to CUG repeat RNA. TR-FRET MBNL1-His/biotin-(CUG)12 binding, 665/545 ratio. 0.036% of 280,000 active. Q9NR56. Potency, µM (top dose mostly 57.5 µM), without a hit: at the top dose activity change, negative = inhibition, usual class: inhibitors; active = well fitted inhibition curve with a large enough effect in the signal ratio, with a control signal flat, not every such curve was filed as active; inconclusive = small, poorly fitted or top-dose-only effect, or effect the other way, or a change in a side signal; inactive = no such curve, though single readings can be large or run the other way; the % refers to the signal ratio; also: potency is read from the fitted curve at half-maximal effect; % is scaled to controls: 0 for no effect and ±100 for the full control effect
Target sequence (Q9NR56 whole entry, looked up): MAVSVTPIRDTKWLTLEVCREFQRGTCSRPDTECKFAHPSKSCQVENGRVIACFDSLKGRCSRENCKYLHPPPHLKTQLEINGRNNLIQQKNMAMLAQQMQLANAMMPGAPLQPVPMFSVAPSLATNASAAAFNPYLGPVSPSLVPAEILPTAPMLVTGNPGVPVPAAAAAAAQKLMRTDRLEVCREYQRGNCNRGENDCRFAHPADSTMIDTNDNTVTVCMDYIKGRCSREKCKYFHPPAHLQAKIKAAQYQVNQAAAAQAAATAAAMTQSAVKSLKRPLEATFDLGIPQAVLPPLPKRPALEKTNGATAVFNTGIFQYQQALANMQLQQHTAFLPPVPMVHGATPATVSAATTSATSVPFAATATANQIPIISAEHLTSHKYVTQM
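TR-FRET readout: Ex 340 nm, 665/545 nm emission ratio, normalized to buffer-only (basal) and MBNL1-(CUG)12 controls. Complex of MBNL1-His with Biotin-(CUG)12, compounds 92 nM–58 uM, incubated 60 min at room temperature.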
Six1-Eya2 blk: blocks human Six1 binding to Eya2; AID 651725; AlphaScreen GST-Six1/His-Eya2 binding, biochemical; hits give low values; 0.56% of 360,000 active; activity change, % (no concentration beside the values); in the data active = activity change below about -65%; inconclusive = mostly about -30% to -63%; also: % is scaled to controls: 0 for no effect and ±100 for the full control effect
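Six1/Eya2 binding was read as AlphaScreen signal after compounds were pinned into GST-Six1 plus His-tagged Eya2 (5X stock 250/500 nM) in pH 8.0 Tris/NaCl/TCEP buffer, beads added, then incubated 1 h, 37 C, dark.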
Gal4-VP16 FLuc: inhibits Gal4-VP16 luciferase reporter, ROR gamma counter-screen | Potency, µM (series often up to 53.6 µM), for inactives: at the highest dose activity, negative = inhibition, most hits filed as inhibitors | 3.5% of 310,000 active | Drosophila S2 Gal4-VP16 UAS-luciferase, luminescence, 20 h | AID 2546;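 also: Gal4-VP16 expression switched on by copper sulfate through the metallothionein promoter; potency is read from the fitted curve at half-maximal effect; % is scaled to controls: 0 for no effect and ±100 for the full control effect; nearly all actives have a fitted effect of over 50% in size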
Active calls of the source: *; ? = inconclusive; / = not tested or not shown. Unless noted, calls follow the shape of the dose curve; as a rule, active = well fitted curve in the direction sought with a large enough effect; inconclusive = small, poorly fitted or top-dose-only effect, or another doubt; inactive = no such curve, though single readings can be large; an effect the other way counts as inactive or inconclusive.

SMILES	RORgamma inh	CtBP-E1A inh	CBFb RUNX1 block	MBNL1-CUG inh	Six1-Eya2 blk	Gal4-VP16 FLuc
Cc1sc2nc(CSCC(=O)Nc3ccc(C(=O)N(C)C)cc3)[nH]c(=O)c2c1C	/	-9	/	/	-1	/
COc1cccc(C2NC(=O)CCC2[N+](=O)[O-])c1 (centres undefined)	-3%	1	/	-6%	4	-1%
O=C(NNC(=O)c1ccc(Cl)cc1Cl)c1cnccn1	?	/	0%	6%	1	?
CC1CC2=C(NC(=S)NC2c2ccc(F)cc2)/C(=C/c2ccc(F)cc2)C1 (centres undefined)	1.6µM*	-12	-13%	13%	-5	7.1µM*
Cn1c(=O)[nH]c2ncccc21	20%	-1	2%	-2%	15	4%
O=C(Nc1nc2ccc(F)cc2s1)c1ccccn1	0.71µM*	-92*	?	36%	-77*	1.6µM*
O=C1c2ccc([N+](=O)[O-])cc2S(=O)(=O)N1Cc1ccccc1	-17%	0	/	?	-3	?
CCOc1ccc(NS(=O)(=O)c2cc(OC)ccc2OC)cc1	-2%	-5	4%	-4%	0	2%
O=C(O)c1cccc(Cn2c(Cl)c(/C=N/NC(=O)c3ccco3)sc2=O)c1	2%	-11	/	?	-2	3%
O=C(CCCOc1ccc(Cl)cc1Cl)Nc1ccccc1C(=O)O	8%	6	7%	-3%	-10	-12%
CCn1c(=O)c(C(=O)NCCc2ccc(Cl)cc2)c(O)c2ccccc21	?	0	/	-12%	9	-19%
C=CCOn1c(-n2nc(C)cc2C)nc2ccccc2c1=O	?	6	/	6%	9	-13%
O=C1CSC(=S)N1Cc1ccccc1	/	-6	/	/	-3	/
N=c1ccn(Cc2c(Cl)cccc2Cl)cc1	?	0	2%	-7%	5	10µM*
Cc1ccccc1C(=O)Oc1ccc(Br)cc1C(=S)N1CCCC1	11µM*	0	0%	3%	-9	?
CCC(=O)N1CCN(c2ccc(NC(=S)NC(=O)c3cc4ccccc4o3)cc2)CC1	13µM*	-2	/	7%	10	4µM*
Cc1ccccc1OCCCCn1cnc2ccccc21	-101%	2	0%	-3%	7	10µM*
C[C@]1(CC/C(=C/CO)CO)[C@H](CO)CC[C@@]23COC(=O)C2=CCC[C@@H]31	/	-2	/	/	0	/
CCC(NC(=O)NNC(N)=S)(C(F)(F)F)C(F)(F)F	11µM*	0	8%	-7%	6	-15%
S=C(Nc1ccc(Cl)cc1)NC1CCCCC1	3.5µM*	3	2%	/	-5	16µM*
COc1ccccc1NNC(=O)c1cc(C(C)(C)C)nn1Cc1ccccc1	?	1	-6%	/	2	-5%
COc1ccc(/C=N\Nc2ccccn2)c(OC)c1	?	-20	/	4%	-2	?
CC(=O)c1sc(N/N=C2\CC3CC2C(C)C3(C)C)nc1C (centres undefined)	7.1µM*	-1	-22%	12%	-2	?
CC(C)NC(=O)C1(C)CCN1C(=O)C1(c2ccccc2)CC1 (centres undefined)	/	10	/	/	2	/
COc1ccc(/C=N\NC(=O)C2=NNC(=O)C2C)cc1 (centres undefined)	13µM*	-4	1%	13%	-3	3.2µM*
SMILES	RORgamma inh	CtBP-E1A inh	CBFb RUNX1 block	MBNL1-CUG inh	Six1-Eya2 blk	Gal4-VP16 FLuc
CCOc1ccccc1Nc1nc(-c2sc(NC(=O)c3cccc(Cl)c3)nc2C)cs1	11µM*	2	-3%	56%	2	-28%
Cc1cccc(NC(=O)C2CCCN(C(=O)NC3CCCCC3)C2)c1C (centres undefined)	13%	0	-3%	-7%	2	0%
CC(N)c1csc(Nc2ccc(C(=O)NCCO)cc2)n1 (centres undefined)	/	-10	/	/	0	/
O=C(N/N=C/C(Br)=C/c1ccccc1)c1cnccn1	?	?	-1%	/	-82*	-12%
O=C(Nc1cccc(S(=O)(=O)Nc2ccc(Cl)cc2)c1)c1ccc(Cl)nc1	?	-6	3%	6%	-3	3.2µM*
CN(C(=O)c1ccc(C#N)cc1)c1nnc(-c2ccccn2)s1	2%	-4	-4%	-9%	-2	-6%
O=C(Nc1nc(-c2ccc(F)cc2)cs1)c1cnccn1	2.2µM*	-3	-7%	-5%	-1	?
Cc1ccc(C(=O)CN2C(=O)c3ccccc3S2(=O)=O)cc1	2.2µM*	10	2%	/	6	?
Cc1cc(C(=O)NC2CCCc3c2cnn3-c2ccc(C(C)(C)C)cc2)nn1C (centres undefined)	?	-5	/	3%	-6	11µM*
Cc1ccccc1/C=N/NC(=O)Cn1cnc([N+](=O)[O-])n1	-28%	1	1%	?	0	-2%
O=C(Nc1ccccc1Cl)c1cc(C2CCCN(C(=O)c3cccc(O)c3)C2)on1 (centres undefined)	/	2	/	/	-7	/
COc1ccc(/C=N/Nc2nc(N3CCCC3)nc(N3CCCC3)n2)cc1O	11µM*	-6	-1%	-4%	-7	-8%
O=C(CCCc1ccc(-c2ccccc2F)cc1)Nc1ccc(O)cc1	1.6µM*	/	-10%	/	/	4.5µM*
c1ccc(Nc2cc(-c3ccccc3)nc3ncnn23)cc1	16µM*	-4	12%	2%	-3	?
COC(=O)c1ccccc1NC(=O)CSc1nc(C)cc(C)n1	-5%	-23	24%	/	17	1%
Cc1cccc2c3c([nH]c12)CCNC3	-3%	3	/	-3%	4	7%
CC1(C)S[C@@H]2[C@H](NC(=O)[C@H](NC(=O)N3CCN(S(C)(=O)=O)C3=O)c3ccccc3)C(=O)N2[C@H]1C(=O)O	4%	/	/	/	/	2%
CN(C)c1ccc(/C=N/NC(=O)c2ccco2)cc1	-35%	0	-7%	?	1	-29%
COc1ccc(CNC(NC(=O)c2ccccc2)(C(F)(F)F)C(F)(F)F)cc1	?	-4	-5%	-13%	2	10µM*
COc1ccc(CNc2ccc3c(c2)ncn3-c2ccccc2OC)cc1	18µM*	1	?	14%	?	?
Cc1ccc(S[C@@H](CCN2CC[C@H](C(C)(C)C)CCC2=O)c2ccccc2)cc1	-4%	-6	/	-3%	-2	10µM*
O=C(CSc1nnc(CNC(=O)c2ccco2)o1)Nc1nc2ccccc2s1	2.5µM*	/	-26%	-4%	-4	10µM*
